Test results reported in PubChem BioAssay (EPA / NIEHS).
Values joined by “and” are separate entries in the source; they are usually repeats but may differ in a detail not shown here. Equal entries are not always repeated. More than one record can exist for a structure, and the calls need not agree. Active and inactive are the calls of the source. How the source made its calls: active means hit-call score of the fitted dose curve at least 0.9, where 1 is the maximum; inactive means score below 0.9.

Key:
Settings in all cases: mRNA level, 48 h; actives raise or lower the signal
[1] = read-out: Bcl-2 (BAD) gene, BAD (gene 572); assay: LTEA_HepaRG_BAD: Life Technologies and Expression Analysis (LTEA) Assay for Bcl-2 (BAD) gene using HepaRG (AID 2283469)
In short: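 Differentiated human HepaRG cells in serum-free induction medium were exposed in duplicate for 48 h to eight concentrations (top 100 uM, half-log steps, 0.5% DMSO). BAD mRNA was quantified by qRT-PCR normalised to ACTB, GAPDH and POLR2A, with bidirectional fitting versus DMSO.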

[2] = read-out: Bcl-2 (BAX) gene, BAX (gene 581); assay: LTEA_HepaRG_BAX: Life Technologies and Expression Analysis (LTEA) Assay for Bcl-2 (BAX) gene using HepaRG (AID 2283470)
In short: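 Differentiated HepaRG cells exposed 48 h in serum-free induction medium, eight half-log concentrations from 100 uM, in duplicate, 0.5% DMSO vehicle. BAX mRNA by TaqMan qRT-PCR, normalised to ACTB, GAPDH and POLR2A.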

[3] = read-out: adenosine kinase (ADK) gene, ADK (gene 132); assay: LTEA_HepaRG_ADK: Life Technologies and Expression Analysis (LTEA) Assay for adenosine kinase (ADK) gene using HepaRG (AID 2283471)
In short: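 HepaRG (human liver), 48 h chemical exposure, 8-pt half-log series, top 100 uM, 0.5% DMSO vehicle. Readout: ADK mRNA by qRT-PCR vs housekeeping genes; bidirectional curve fit relative to DMSO baseline.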

[4] = read-out: Alpha-fetoprotein (AFP) gene, AFP (gene 174); assay: LTEA_HepaRG_AFP: Life Technologies and Expression Analysis (LTEA) Assay for Alpha-fetoprotein (AFP) gene using HepaRG (AID 2283472)
In short: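 Differentiated human HepaRG cells exposed 48 h in serum-free induction medium, 8-point half-log series from 100 uM in 0.5% DMSO, duplicate. AFP mRNA by qRT-PCR, normalized to ACTB, GAPDH, POLR2A; bidirectional fit vs DMSO.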

[5] = read-out: BCL2L11 (gene 10018); assay: LTEA_HepaRG_BCL2L11: Life Technologies and Expression Analysis (LTEA) Assay for Bcl-2 (BCL2L11) gene using HepaRG (AID 2283473)
In short: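 Cells were plated, cultured 48 h, switched to serum-free induction medium, then dosed in duplicate for 48 h at eight half-log concentrations up to 100 uM. Lysates underwent RNA isolation and TaqMan qRT-PCR; gain or loss versus DMSO was fitted.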

[6] = read-out: Apolipoprotein A-V (APOA5) gene, APOA5 (gene 116519); assay: LTEA_HepaRG_APOA5: Life Technologies and Expression Analysis (LTEA) Assay for Apolipoprotein A-V (APOA5) gene using HepaRG (AID 2283474)
In short: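 Human liver HepaRG cells are treated 48 h with test chemicals (100 uM top, half-log dilutions, 0.5% DMSO). APOA5 mRNA induction or loss is measured by qRT-PCR relative to vehicle.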

[7] = read-out: Apoptosis regulator Bcl-2 (Homo sapiens) (UniProt P10415); assay: LTEA_HepaRG_BCL2: Life Technologies and Expression Analysis (LTEA) Assay for Bcl-2 gene using HepaRG (AID 2283475)
In short: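 Differentiated human HepaRG cells in serum-free induction medium exposed 48 h, in duplicate, to 8-point half-log series from 100 uM in 0.5% DMSO. BCL2 mRNA by qRT-PCR (TaqMan/Fluidigm), normalized to ACTB, GAPDH, POLR2A; bidirectional fit against DMSO.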

[8] = read-out: Bcl-2 (BID) gene, BID (gene 637); assay: LTEA_HepaRG_BID: Life Technologies and Expression Analysis (LTEA) Assay for Bcl-2 (BID) gene using HepaRG (AID 2283476)
In short: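 Gene expression by qRT-PCR in HepaRG cells after 48 h exposure, duplicate wells, eight half-log concentrations topping at 100 uM in 0.5% DMSO. Normalized to ACTB, GAPDH, POLR2A; bidirectional fitting relative to DMSO.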

[9] = read-out: Caspase-3 (Homo sapiens) (UniProt P42574); assay: LTEA_HepaRG_CASP3: Life Technologies and Expression Analysis (LTEA) Assay for cysteine-aspartic acid protease (CASP3) using HepaRG (AID 2283477)
Experimental: LTEA_HepaRG is a cell based, multiplexed-readout assay that uses HepaRG, a human liver cell line, with measurements taken at 48 hours after chemical dosing on a 96-well plate.LTEA_HepaRG_CASP3 is one of 102 assay component(s) measured in the LTEA HepaRG cell culture assay. It is a marker of Cell proliferation, survival, death.Data from the assay component LTEA_HepaRG_CASP3 was analyzed into 1 endpoint. This assay endpoint, LTEA_HepaRG_CASP3, was analyzed with bidirectional fitting relative to DMSO as the negative control and baseline of activity. Using a type of inducible reporter, measures of mRNA induction for gain or loss-of-signal activity can be used to understand regulation of transcription factor activity. To generalize the intended target to other relatable targets, this assay endpoint is annotated to the protease intended target family, where the subfamily is cysteine protease.
A total of 1060 chemcials from the ToxCast library were tested in eight-point concentration-response experiments. Cell culture and cytotoxicity assays were conducted at Thermo Fisher Scientific's Custom Services facility (Madison, WI). A single lot of human HepaRG cells (Thermo Fisher Scientific, Frederick, MD) was used for the cell culture experiments. 96-well format collagen type I coated plates of human HepaRG cells were prepared using established methods. Briefly, cryopreserved HepaRG cells were thawed, plated at a density of approximately 100,000 cells/well in HepaRG Thaw, Plate, and General Purpose media (HPRG770, Thermo Fisher Scientific), and incubated for 48 hours. 0.5% DMSO was selected as vehicle control to balance the requisite need of DMSO in HepaRG cultures to maintain differentiation (for example, baseline metabolism, proportions of hepatocytes vs. cholangiocytes), while enabling further hepatic receptor pathway activation (for example, PXR and CAR) in response to chemical exposure. 48 hours after plating, the culture medium was replaced with HepaRG Serum-Free Incudtion Media. Cells were exposed to each test chemical in duplicate and maintained in CO2 incubators for another 48 hours. Chemical plates were thawed to room temperature and 200x concentrations of treatment groups were prepared. 8-point conentration-reponse curves were made with the highest exposure at 100 uM, followed by half-log dilutions, all in 0.5% DMSO. Each test plate contained variouse controls, induction positive controls (1mM phenobarbital), cytotoxicity positive controls ([…] aflatoxin B1), vehicle controls (0.5% DMSO), and total lysis controls (0.5% DMSO). Cell morphology images were taken using an Essen IncuCyte FLR automated microscope, with six 96-well plates imaged in about 24 minutes. Images were captured and exported and JPEG files. Spent culture media was transfered to black-well plates for the LDH assay, and remaining media was sorted at -80 C for later use. Cells were treated with RLT buffer and frozen until shipped for gene expression analysis. Total RNA was isolated from the cell suspension in 75 uL of Buffer RLT (Qiagen, Germantown, MD 20874) by Quintiles/Expression Analysis (Durham, NC) using a custom isolation procedure. Total RNA from each plate well was transferred to a preamplification plate. Fluidigm's 96.96 Dynamic ArrayTM (Fluidigm, Amsterdam, the Netherlands) technology was used for gene expression analyses by quantitative reverse transcription polymerase chain reaction (qRT-PCR, performed by Quintiles/Expression Analysis, Durham, NC)89. Standard TaqManTM Assays (Applied Biosystems/ThermoFisher Scientific, Foster City, CA) were used to assess the expression of 93 genes selected based on their selectivity and sensitivity to important hepatic receptors known to be modulated by environmental chemicals; importance in human hepatocyte functionality; and hepatotoxicity. […]

[10] = read-out: Cytochrome P450 (CYP24A1), CYP24A1 (gene 1591); assay: LTEA_HepaRG_CYP24A1: Life Technologies and Expression Analysis (LTEA) Assay for Cytochrome P450 (CYP24A1) using HepaRG (AID 2283478)
In short: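 Human liver HepaRG cultures receive each chemical for 48 h across an eight-point half-log series topping at 100 uM in 0.5% DMSO. Induction or suppression of CYP24A1 mRNA is scored relative to vehicle after housekeeping-gene normalization.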

Caspase-3 (Homo sapiens), sequence (P42574 whole entry, looked up): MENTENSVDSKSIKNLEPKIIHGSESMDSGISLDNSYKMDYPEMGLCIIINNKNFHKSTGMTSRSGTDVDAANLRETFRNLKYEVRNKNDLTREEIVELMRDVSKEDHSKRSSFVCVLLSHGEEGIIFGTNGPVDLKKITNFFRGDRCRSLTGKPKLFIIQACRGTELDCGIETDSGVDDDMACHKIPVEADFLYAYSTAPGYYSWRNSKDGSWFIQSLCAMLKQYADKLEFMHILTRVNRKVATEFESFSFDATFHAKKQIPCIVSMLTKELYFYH
Apoptosis regulator Bcl-2 (Homo sapiens), sequence (P10415 whole entry, looked up): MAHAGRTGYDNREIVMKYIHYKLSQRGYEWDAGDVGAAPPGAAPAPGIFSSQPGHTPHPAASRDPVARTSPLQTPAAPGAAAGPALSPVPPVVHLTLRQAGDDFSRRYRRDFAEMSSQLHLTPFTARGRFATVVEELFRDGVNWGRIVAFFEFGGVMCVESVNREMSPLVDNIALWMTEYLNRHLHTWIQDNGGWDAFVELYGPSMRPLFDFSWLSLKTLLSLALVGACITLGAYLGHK

Q: Which outcome [1] does the source give for C=C(C)C(N)=O here?
A: inactive

Q: What about the outcome [2] of the same molecule?
A: inactive

Q: And the outcome [3]?
A: inactive

Q: And the outcome [4]?
A: inactive

Q: What about the outcome [5] of the same molecule?
A: inactive

Q: And the outcome [6]?
A: inactive

Q: And the outcome [7]?
A: inactive

Q: And the outcome [8]?
A: inactive

Q: And the outcome [9]?
A: inactive

Q: And the outcome [10]?
A: inactive

Q: C[C@]12CC[C@@H]3c4ccc(O)cc4CC[C@H]3[C@@H]1CC[C@@H]2O was tested. Which outcome [1] did it give?
A: inactive

Q: And the outcome [2]?
A: inactive

Q: And the outcome [3]?
A: inactive

Q: What about the AC50 [4] of the same molecule?
A: 50 µM (active)

Q: And the outcome [5]?
A: inactive

Q: And the AC50 [6]?
A: 68 µM (active)

Q: And the outcome [7]?
A: inactive

Q: And the outcome [8]?
A: inactive

Q: And the outcome [9]?
A: inactive

Q: What about the outcome [10] of the same molecule?
A: inactive

Q: C#C[C@]1(O)CC[C@H]2[C@@H]3CCc4cc(O)ccc4[C@H]3CC[C@@]21C was tested. Which outcome [1] did it give?
A: inactive

Q: And the outcome [2]?
A: inactive

Q: And the outcome [3]?
A: inactive

Q: What about the outcome [4] of the same molecule?
A: inactive

Q: And the outcome [6]?
A: inactive

Q: What about the outcome [7] of the same molecule?
A: inactive

Q: What about the outcome [8] of the same molecule?
A: inactive

Q: And the outcome [9]?
A: inactive

Q: And the outcome [10]?
A: inactive

Q: Which outcome [1] does the source give for O=C(c1ccc(OCCN2CCCCC2)cc1)c1c(-c2ccc(O)cc2)sc2cc(O)ccc12 here?
A: inactive

Q: What about the outcome [2] of the same molecule?
A: inactive

Q: What about the AC50 [3] of the same molecule?
A: 67.7 µM (active)

Q: What about the outcome [4] of the same molecule?
A: inactive

Q: And the outcome [5]?
A: inactive

Q: And the outcome [6]?
A: inactive

Q: What about the outcome [7] of the same molecule?
A: inactive

Q: And the outcome [8]?
A: inactive

Q: What about the outcome [9] of the same molecule?
A: inactive

Q: And the outcome [10]?
A: inactive

Q: With CCCCOCCOCCO as the molecule, how does the outcome [1] read?
A: inactive

Q: And the outcome [2]?
A: inactive

Q: What about the outcome [3] of the same molecule?
A: inactive

Q: What about the outcome [4] of the same molecule?
A: inactive

Q: And the outcome [5]?
A: inactive

Q: And the outcome [6]?
A: inactive

Q: And the outcome [7]?
A: inactive

Q: And the outcome [8]?
A: inactive

Q: And the outcome [9]?
A: inactive

Q: And the outcome [10]?
A: inactive

Q: What does the source list for CC/C(=C(\c1ccccc1)c1ccc(OCCN(C)C)cc1)c1ccccc1?
A: outcome [1]: inactive; outcome [2]: inactive; AC50 [3]: 71.2 µM (active); outcome [3]: inactive; AC50 [4]: 22.4 µM (active) and 27 µM (active); AC50 [5]: 74.6 µM (active); outcome [5]: inactive; outcome [6]: inactive; outcome [7]: inactive; AC50 [8]: 92.5 µM (active); outcome [8]: inactive; AC50 [9]: 66.4 µM (active); outcome [9]: inactive; outcome [10]: inactive

Q: COC(=O)c1ccc(C(=O)OC)cc1 was tested. Which outcome [1] did it give?
A: inactive

Q: And the outcome [2]?
A: inactive

Q: What about the outcome [3] of the same molecule?
A: inactive

Q: And the outcome [4]?
A: inactive

Q: And the outcome [5]?
A: inactive

Q: What about the outcome [6] of the same molecule?
A: inactive

Q: What about the outcome [7] of the same molecule?
A: inactive

Q: And the outcome [8]?
A: inactive

Q: What about the outcome [9] of the same molecule?
A: inactive

Q: And the outcome [10]?
A: inactive
